# Source: PubChem
# An excerpt weighted towards active compounds, which were near 3.4% of everything screened.
# MEKK3 PB1 HTS – modulators of MEKK3-MEK5 PB1 binding, primary screen, biochemical, wildtype MEKK3, multiplex bead flow cytometry, Alexa488-MEK5; Mitogen-activated protein kinase kinase kinase 3 (Homo sapiens), Q99759; bead-based flow cytometry, Alexa488-MEK5 binding to MEKK3; actives lie on both sides; 0 = blocked by unlabeled MEK5, 100 = vehicle; binding response (% of control), % at 10 µM; 290,000 tested, 1.4% active; AID 1529, 2009;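 active means binding response more than 3 SD above or below the average of its plate-row segment, actives on both sides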;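 further: Alexa488 bead fluorescence after subtracting the streptavidin-only scavenger bead signal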
# MEKK2 mut-MEK5 – MEK5 binding signal on mutant MEKK2 PB1, primary screen, biochemical, multiplex bead flow cytometry, Alexa488-MEK5 | Alexa488-MEK5 binding to MEKK2 mutant | AID 1530, 2009 | percent response, % at 10 µM | 290,000 tested, 0.35% active; in the data active means percent response above about 24%, passing the limit was not always enough
# NTR1 agonist – agonists of human NTR1, primary screen, imaging, U2OS cells, beta-arrestin-GFP, high content. Neurotensin receptor type 1 (Homo sapiens), P30989. NTR1-U2OS beta-arrestin-GFP spot imaging, agonist mode. activation, % at 20 µM. 330,000 tested, 0.17% active;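 active means activation at or above 40% of the spot to cytoplasm intensity ratio, with at least 20 cells analyzed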;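 further: 0% = DMSO without peptide and 100% = 100 nM NTR1 peptide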
# Target sequence (P30989 whole entry, looked up): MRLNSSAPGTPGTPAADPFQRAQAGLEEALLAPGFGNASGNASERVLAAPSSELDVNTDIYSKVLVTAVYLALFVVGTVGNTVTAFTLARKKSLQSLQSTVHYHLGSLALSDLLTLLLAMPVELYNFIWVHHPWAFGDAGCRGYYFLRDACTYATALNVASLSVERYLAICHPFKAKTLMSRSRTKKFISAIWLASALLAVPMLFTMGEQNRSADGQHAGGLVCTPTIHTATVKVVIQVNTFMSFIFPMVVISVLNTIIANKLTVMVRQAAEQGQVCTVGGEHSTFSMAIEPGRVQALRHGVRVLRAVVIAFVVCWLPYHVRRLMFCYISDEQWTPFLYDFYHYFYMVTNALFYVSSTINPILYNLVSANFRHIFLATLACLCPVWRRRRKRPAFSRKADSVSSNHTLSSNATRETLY
# ANO1 block – TMEM16A chloride channel inhibitors, primary screen, cell-based, HTS; Anoctamin-1 (Mus musculus), Q8BHY3; HEK293 TMEM16A/YFP iodide influx fluorescence, ionomycin; normalized B-score (activity score, 25-100; higher = stronger inhibition) at 10 µM; 310,000 tested, 1.2% active; AID 588511, 2011;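 active means ratio plate-corrected score three or more library SD toward inhibition, starting fluorescence score within five deviations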;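 further: score derived from kinetic fluorescence span divided by baseline fluorescence per well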
# ANO1 activ – TMEM16A chloride channel activators or potentiators, primary screen, cell-based, HTS | AID 623877, 2012 | 340,000 tested, 0.3% active | HEK293 TMEM16A/YFP-H148Q/I152L, iodide quench fluorescence; active compounds read low | B-score at 10 µM;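 active means fluorescence-ratio B-score plate-corrected deviation score at least 3 library SD below zero, with starting fluorescence score within 5 deviations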;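 further: channel opened by trigger with iodide after compound preincubation; score built on the fluorescence ratio of max minus min over baseline; more negative score means more quench and so TMEM16A activation or potentiation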
# MEKK2wt PB1 HTS – modulators of MEK5 binding to wildtype MEKK2, primary screen, biochemical, multiplex bead flow cytometry, Alexa488-MEK5; Mitogen-activated protein kinase kinase kinase 2 (Homo sapiens), Q9Y2U5; binding response (% of control), % at 10 µM; 290,000 tested, 1.1% active; Alexa488-MEK5 binding to MEKK2 WT; actives lie on both sides; in the data active means binding response below about 67% or above about 130%
# NTR1 ag conf – NTR1 agonists, single-dose retest, confirmation, imaging, U2OS cells, beta-arrestin-GFP, single concentration; shares compounds with NTR1 agonist; NTR1-U2OS beta-arrestin-GFP translocation imaging; activation, % at 20 µM; 480 tested, 38% active;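 active means mean activation at 20 µM of at least 40%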;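 further: 0% = DMSO without peptide and 100% = 100 nM NTR1 peptide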
# The depositor's hits bear a star; i = inactive; . = no result shown.
SMILES,MEKK3 PB1 HTS,MEKK2 mut-MEK5,NTR1 agonist,ANO1 block,ANO1 activ,MEKK2wt PB1 HTS,NTR1 ag conf
CC(C)C[C@@H](CO)N(Cc1ccccc1)S(=O)(=O)N(Cc1ccccc1)[C@H](CO)CC(C)C,.,.,50*,.,i,.,19
N=c1c(-c2nc3ccccc3[nH]2)cc(C(=O)c2cccs2)nn1-c1ccccc1,109,6,52*,i,i,110,-1
c1ccc2c(c1)[nH]c1c(N3CCCC3)ncnc12,101,7,1,i,i,100,.
NC(=O)c1cc(S(=O)(=O)N2CC=C(c3ccccc3)CC2)cs1,99,3,0,i,i,107,.
COc1cc2ccccc2cc1C(=O)N(CCN(C)C)c1nc2c(OC)ccc(OC)c2s1,104,24*,42*,i,i,147*,3
O=c1/c(=C\c2cccc(O)c2)sc2nc(-c3ccccc3)c(-c3ccccc3)n12,84,-22,46*,i,i,75,41*
CC(=O)Nc1cccc(C(=O)/C=C/c2ccc(Br)cc2)c1,100,-1,48*,i,i,101,73*
CC(OC(=O)c1ccc(NC(=O)CC#N)cc1)C(=O)Nc1ccc(Oc2ccccc2)cc1 (stereo unspecified),103,7,1,i,i,106,.
CCc1ccc(-c2cn(-c3nc(C)cc(C)n3)c(=N)o2)cc1,104,1,46*,i,i,103,32
CCOc1cccc(-c2nn(-c3ccccc3)cc2/C=C(/C#N)C(=O)NCCCn2ccnc2)c1,102,2,44*,i,i,121,27
CCN(CC)S(=O)(=O)c1cccc(C(=O)Nc2cc(C)cc(C)c2)c1,104,4,-2,i,i,105,.
COc1ccc(CCNc2ccc(C(CC(N)=O)NC(=O)Cc3cccc4ccccc34)cc2[N+](=O)[O-])cc1 (stereo unspecified),105,4,48*,i,i,105,10
CC(C)(C)OC(=O)COc1cc(OCC(=O)OC(C)(C)C)c2c(=O)cc(-c3ccccc3)oc2c1,88,2,53*,100*,i,96,16
CCc1ccc(N(C(=O)c2csnn2)C(C(=O)NC(C)(C)CC)c2ccccn2)cc1 (stereo unspecified),94,-2,0,i,i,96,.
CCOC(=O)c1c(S(=O)(=O)N2CCCCC2C)c(C)n(C)c1C (stereo unspecified),99,-1,0,i,i,100,.
CNC(=O)c1cc(Oc2ccc(NC(=O)Nc3ccc(Cl)c(C(F)(F)F)c3)cc2)ccn1,.,.,43*,.,i,.,48*
Cc1ccc(NC(=O)CN2C(=O)CSc3ccc(S(=O)(=O)N4CCCCC4)cc32)cc1,99,1,1,i,i,98,.
COc1cc(N/N=C(\C)c2ccc(O)c(C)c2)nc(-c2ccccc2)n1,98,-6,53*,i,i,103,20
CC(C)S(=O)(=O)c1csc(NC(=O)Nc2cc(Cl)ccc2Cl)c1Cl,95,-9,42*,i,i,96,12
CN(C(=O)COC(=O)c1cc[n+]([O-])cc1)c1ccccc1,105,5,0,i,i,112,.
O=C(c1cc([N+](=O)[O-])ccc1N1CCOCC1)N1CCN(S(=O)(=O)c2cc(Cl)ccc2Cl)CC1,.,.,6,i,i,.,.
